High-throughput results (PubChem)
NCF1 inh = p47phox/p22phox peptide binding inhibitors, primary screen, biochemical, uHTS, NADPH oxidase regulatory subunit. Neutrophil cytosol factor 1 (Homo sapiens), P14598. fluorescence polarization, 2 h. inhibition, % at 24.7 µM. 220,000 tested, 0.53% active. AID 1274, 2008;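 active = inhibition above about 30%, limit read from the data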;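 also: 0% = p47phox with labelled peptide and 100% = labelled peptide alone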
Target sequence (P14598 whole entry, looked up): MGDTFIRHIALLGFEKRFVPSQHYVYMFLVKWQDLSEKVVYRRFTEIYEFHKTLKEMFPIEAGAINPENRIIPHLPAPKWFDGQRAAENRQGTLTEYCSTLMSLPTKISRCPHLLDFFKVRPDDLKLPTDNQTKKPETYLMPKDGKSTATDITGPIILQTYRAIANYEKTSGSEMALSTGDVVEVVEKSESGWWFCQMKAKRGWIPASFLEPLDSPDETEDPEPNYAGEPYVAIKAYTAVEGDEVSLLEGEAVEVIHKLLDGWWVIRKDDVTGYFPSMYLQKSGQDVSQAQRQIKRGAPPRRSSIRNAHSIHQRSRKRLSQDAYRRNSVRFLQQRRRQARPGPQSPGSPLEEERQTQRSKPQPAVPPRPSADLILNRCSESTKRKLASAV
DTT redox prof = compounds producing H2O2 with reducing agent – biochemical, NIH compound library profiling, artefact control for MLSCN library redox annotation, primary screen; DTT-dependent redox cycling H2O2, phenol red/HRP absorbance; 100% = 100 µM peroxide control, 0% = buffer; activation, % at 10 µM; 200,000 tested, 0.03% active;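 active = activation of at least 50% relative to the plate's high and low controls in the primary single-dose screen; inactive = activation below 50%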;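 also: compound incubated with DTT at 0.8 mM final as the reducing agent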
Autophagy HCS = autophagy modulators in MEF cells, primary screen, imaging, high-content, MEF GFP-LC3; MEF GFP-LC3 puncta imaging; test concentration mostly 10 µM; calls only at 10 µM (by protocol); 190,000 tested, 0.98% active;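 active = percentage of spot-positive cells more than 3 SD above its plate mean, without a fluorescence outlier flag or 80% toxicity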;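 also: spot-positive cell cutoff set from DMSO-treated cells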
Arbovirus anti = antivirals against arbovirus infection, primary screen, cell-based, full library, 10K replicate subset | arbovirus infection cell-based antiviral screen | inhibition, % at 10 µM | 200,000 tested, 0.37% active | AID 1251, 2008; in the data active = inhibition above about 30%
HMGR II inh = inhibitors of E. faecalis class II HMGR, primary screen, biochemical, Enterococcus faecalis | HMG-CoA reductase (Enterococcus faecalis, mvaE) | purified E. faecalis HMGR, NADPH absorbance 340 nm kinetic | inhibition, % at 10 µM | 190,000 tested, 0.41% active | AID 1066, 2008;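 active = inhibition above a set limit, the median over all tested compounds plus 3 SD, cut at about 9.5% in these data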;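 also: enzyme runs in reverse so mevalonate oxidation gives rising NADPH absorbance; 0% = complete reaction with DMSO and 100% = background rate lacking mevalonate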
Ins promoter up = insulin promoter activators in MIN6 cells, imaging, high-content screening, mouse beta cells. MIN6 insulin promoter-GFP reporter; hits give high values. z-score at 5 µM. 190,000 tested, 0.3% active. AID 1625, 2009;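 active = z-score above 3 at 5 µM with at least 500 cells counted in the well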
Active calls of the source: *; i = inactive; ? = inconclusive; . = no result shown; + = active, no number. This is a sample that favours compounds with a hit; in the whole collection about 2.2% have one here.

SMILES	NCF1 inh	DTT redox prof	Autophagy HCS	Arbovirus anti	HMGR II inh	Ins promoter up
COc1ccc(-n2cccc2/C=C2\C(=N)N3N=C(C(C)C)SC3=NC2=O)cc1	-18.0	-0.3	i	30.0*	-4.1	-0.17
CCN1CCN(CCCN(Cc2ccco2)C(=S)Nc2cccc(Cl)c2C)CC1	-7.6	-1.3	+	0.7	-10.9	-0.43
CCCC(=O)Nc1ccc(Cl)c(NC(=O)c2ccc([N+](=O)[O-])cc2Cl)c1	-1.6	-0.3	i	-5.6	-3.9	-0.46
COc1ccc(CCN2CC(C(=O)Nc3cccc(C(C)=O)c3)CC2=O)cc1OC (centres undefined)	-1.8	-2.1	+	-3.0	-2.0	0.09
CC(=O)c1ccc(N2CCN(C(=O)c3cc(-c4cccnc4)nc4ccc(Br)cc34)CC2)cc1	-8.2	0.1	i	32.1*	1.6	-1.05
Oc1ccc(Nc2nc(-c3ccc4ccccc4c3)cs2)cc1	6.7	0.0	+	-31.1	-2.7	.
Brc1ccc(N=Nc2ccc3ccccc3n2)cc1	-2.0	.	.	.	.	-0.32
COc1cc(NCc2ccccc2O)c2ncccc2c1	3.9	.	.	.	.	-0.3
COc1cccc(N2CCN(c3ncccn3)CC2)c1	11.8	-0.4	i	1.0	4.5	3.1*
COc1ccc(Cc2nnc(N/N=C/c3ccc(C)o3)[nH]c2=O)cc1	9.4	-1.0	i	-6.9	-1.4	-0.4
O=C1Nc2ccccc2/C1=N\c1sc2c(c1C(=O)Nc1ccccc1)CCCC2	-4.7	0.5	+	-7.0	-2.7	-1.32
COc1ccc(-n2cccc2/C=C2\C(=N)N3N=C(c4ccco4)SC3=NC2=O)cc1	-74.8	0.1	i	39.3*	-5.1	-0.41
Cc1cccc(NC(=O)c2ccc(NCCc3ccccc3)c([N+](=O)[O-])c2)c1	-76.9	0.3	+	-7.4	-4.8	-0.12
N=C(CC1CC(=O)NC(=O)C1)C1=C(O)CCCC1=O	-18.3	-0.1	i	-14.1	-1.7	0.65
Cc1cccc(C)c1-n1cccc1/C=C1/C(=N)N2C(=NC1=O)SN=C2S(C)(=O)=O	-34.0	-0.9	i	58.8*	1.4	0.29
COc1ccc2nc(NC(=O)c3ccccc3-c3ccccc3C(=O)O)sc2c1	-7.7	-0.4	i	2.9	-9.1	0.42
COc1cccc(C2=NOC(C(=O)NCC3CCCO3)C2)c1 (centres undefined)	-14.6	1.0	i	5.7	-2.0	-0.08
C/C(CCN1CCc2nc(-c3ccccc3)c(-c3ccccc3)cc2C1)=N\O[C@@H](C)c1cn([C@H](CO)Cc2ccccc2)nn1	-20.0	0.6	i	-40.2	10.0*	-0.4
CCOc1ccc(-n2c(C)c(C(C)=O)c3cc(OCC(N)=O)ccc32)cc1	-1.6	0.7	i	-7.7	1.4	.
Cc1ccc(/C=C/C(=O)NCC2COc3ccccc3O2)o1 (centres undefined)	-4.5	-1.0	i	8.8	-2.5	0.53
Cc1ccc(C)c2nc3sc(C(=O)N4CCCc5ccccc54)c(N)c3cc12	5.6	3.0	+	-8.6	-3.4	.
Cc1cc(C)c(C)c(S(=O)(=O)N2CCN(C)CC2)c1C	-9.8	0.6	+	16.6	-3.3	-0.78
CCOc1ccc2nc(NC(=O)Nc3ccccc3)sc2c1	-8.0	-0.1	i	13.1	-1.3	.
C/C(=N/NC(=O)c1ccc(C)s1)c1cccc(NC(=O)COc2ccc(Cl)cc2Cl)c1	-2.1	2.5	i	-9.3	1.6	0.08
COc1ccc(Nc2cc(C(=O)NCCCN3CCN(C)CC3)c3ccccc3n2)cc1OC	72.7*	0.4	i	8.1	-1.7	.
SMILES	NCF1 inh	DTT redox prof	Autophagy HCS	Arbovirus anti	HMGR II inh	Ins promoter up
O=C(c1ccccc1Cl)N(Cc1ccc(Br)cc1)N1C(=O)CCCC1=O	3.3	-0.5	i	-1.3	-8.1	0.16
N#C/C(=C\c1ccc(C#N)cc1)C(=O)c1ccccc1	-15.9	.	.	.	.	0.01
CC(C)CN1C(=S)SC(C)(C)C1n1oc(=O)n(-c2ccc(Cl)cc2)c1=O (centres undefined)	4.0	0.3	i	-15.6	2.3	.
COc1ccc(NC(=O)C2CCCN2C(=O)OC(C)(C)C)cc1 (centres undefined)	5.5	-1.1	i	-2.7	1.0	0.43
C=CCN(c1ccc(C(=O)NCCc2ccccc2)cc1)S(C)(=O)=O	1.3	0.5	i	10.2	-5.1	0.52
O=C(CSc1nnc(Nc2ccccc2)s1)NN1C(=O)NC2(CCCCC2)C1=O	-13.4	0.6	i	-1.6	0.3	0.73
CC(=O)Nc1ccc(NC(=O)c2cccc(-c3cc4ccccc4oc3=O)c2)cc1	7.6	0.3	i	4.1	-1.7	-0.19
CCN1CCN(c2cc(-c3ccccc3)nc3cc(-c4cccc(F)c4)nn23)CC1	-37.9	0.5	i	-36.4	9.6*	?
O=C(CCCn1c(=O)[nH]c2cc(Cl)ccc2c1=O)NCCCN1CCN(c2ccc(F)cc2)CC1	1.7	-0.4	i	-1.1	1.6	-0.15
CCN=c1scc(C)n1/N=C/c1cc(Br)c(O)c(Br)c1	-18.5	-0.2	i	31.3*	2.7	-0.13
CC(C)=CCN1CCN(Cc2nc(C(C)C)cs2)CC1CCO (centres undefined)	3.1	-0.9	i	-3.7	-0.9	0.87
O=C(NCC(c1cccnc1)N1CCN(c2ccc(F)cc2)CC1)c1ccc(F)cc1 (centres undefined)	-9.2	2.1	i	3.1	-3.6	-0.12
O=[N+]([O-])c1cccc(/C=N/NC2CCS(=O)(=O)C2)c1 (centres undefined)	-8.4	.	.	.	.	.
CN1C(=O)N(C)C2(c3ccccc3)N(C)C(=O)NC12c1ccccc1 (centres undefined)	49.0*	1.7	i	4.6	0.6	-0.13
COc1n[nH]c(C(=O)Nc2nc3ccccc3s2)c1[N+](=O)[O-]	-16.2	0.0	i	4.0	0.0	-0.47
COC(=O)COc1ccc(S(=O)(=O)Nc2ccccc2SC)cc1	90.8*	1.6	i	-1.8	5.3	0.76
Cc1cc(N2CCN(S(=O)(=O)c3ccc(Cl)cc3)CC2)c2ccccc2n1	-10.6	-0.1	i	35.6*	-9.1	.
CCN(CC)c1ccc2cc(S(=O)(=O)c3ccc(Cl)cc3)c(=O)oc2c1	-12.2	1.2	i	10.9	7.7	6.96*
COCCN(CCOC)Cc1cc(=O)oc2cc3c(cc12)CCC3	-4.7	-0.3	i	3.8	-5.5	3.14*
COc1ccc(NC(=O)Cn2nnc(C(=O)Nc3ccccc3C)c2N)cc1	-10.1	-0.3	i	-2.5	-2.2	0.04
Cc1cc(C)n(CC(O)COc2ccccc2C)n1 (centres undefined)	1.8	-0.5	i	2.1	11.5*	-0.1
Cc1ccc2nc(NC(=O)C3CCN(S(=O)(=O)c4cnc[nH]4)CC3)sc2c1	-11.0	-0.1	i	30.9*	5.4	-0.17
COc1ccc(C(=O)c2ccc(N(C)C)cc2)c2ccccc12	-7.7	0.2	+	-14.3	-0.3	.
